# Results taken from PubChem BioAssay (NCI).
# About 83,000 compounds went through this panel and 20% of them were active in at least one assay; those are over-represented in the sample as a whole.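 Single-dose data. Exposure time 48 hours. Values below 10 considered active.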 Values without a mark were called inactive. Calls of active or inactive are those of the source.
# How the values were obtained:
# Assay in all cases: NCI-60 one-dose screen, 48 h (100 = growth as untreated, 0 = no growth, -100 = all killed)
# [1] = test system: HCT-15 colon; settings: 10 µM unless noted
# [2] = test system: SNB-75 CNS; settings: 10 µM
# [3] = test system: SNB-19 CNS; settings: 10 µM unless noted
# [4] = test system: U251 CNS; settings: 10 µM unless noted
# [5] = test system: PC-3 prostate; settings: 10 µM unless noted
# [6] = test system: SK-MEL-5 melanoma; settings: 10 µM unless noted
# [7] = test system: UACC-62 melanoma; settings: 10 µM unless noted
# [8] = test system: LOX IMVI melanoma; settings: 10 µM unless noted
# [9] = test system: SK-MEL-28 melanoma; settings: 10 µM unless noted
# [10] = test system: SN12C renal; settings: 10 µM unless noted
# [11] = test system: UO-31 renal; settings: 10 µM unless noted
# [12] = test system: TK-10 renal; settings: 10 µM unless noted
# [13] = test system: ACHN renal; settings: 10 µM unless noted
# [14] = test system: A498 renal; settings: 10 µM unless noted
# [15] = test system: CCRF-CEM leukemia; settings: 10 µM unless noted
# [16] = test system: MOLT-4 leukemia; settings: 10 µM unless noted
# [17] = test system: SK-MEL-2 melanoma; settings: 10 µM unless noted
# [18] = test system: EKVX NSCLC; settings: 10 µM unless noted
# [19] = test system: CAKI-1 renal; settings: 10 µM unless noted
Structure (SMILES),growth [1],growth [2],growth [3],growth [4],growth [5],growth [6],growth [7],growth [8],growth [9],growth [10],growth [11],growth [12],growth [13],growth [14],growth [15],growth [16],growth [17],growth [18] [%],growth [19] [%]
CC(=O)Nc1nc(N)nc(NC(C)=O)c1N=O,104%,109%,111%,116%,99.6%,114%,109%,94.3%,115%,106%,93.3%,114%,104%,118%,112%,113%,–,–,–
COc1ccc(CNCCCN2C(=O)c3ccc4c5c(ccc(c35)C2=O)C(=O)N(CCCNCCCCNCCCN)C4=O)c(OC)c1OC,19.7%,-26.8% (active),28%,-6.34% (active),15.3%,–,1.36% (active),6.59% (active),29%,-54.6% (active),51.4%,25.7%,–,80%,16.5%,14.4%,-36.5% (active),48.7,56.1
O=C(CSC1CCc2ccccc21)N/N=C/c1ccccc1O (stereo unspecified),33.6%,71.7%,60.5%,48.7%,50.6%,47.7%,36.4%,40.4%,57.2%,59.9%,20%,37.1%,34%,101%,18.2%,2.59% (active),–,–,–
O=C(CCl)N(C1CCCCC1)C1CCCCC1,98.4%,95.7%,–,104%,93.7%,93.3%,102%,-3.14% (active),104%,107%,98.3%,104%,109%,91.7%,42.6%,110%,108%,104,98.7
Cc1ccc(Cc2c(C=O)nc(N)[nH]c2=O)c2ccccc12,101%,93%,98.5%,95.3%,88.8%,107%,110%,96.2%,104%,96.9%,81.2%,112%,107%,118%,80%,86.8%,–,101,92.7
Nc1cccc(Cl)c1N,96.5%,76.9%,116%,110%,90.8%,104%,108%,86.6%,119%,112%,71.2%,93%,90.4%,114%,71%,93.1%,–,92,96.4
O=C([O][Sn]([O]C(=O)c1ccccn1)([c]1ccccc1)[c]1ccccc1)c1ccccn1,81.7%,49.3%,105%,86.3%,93.1%,84.3%,83%,50.6%,98.1%,91.3%,82.4%,30.1%,100%,101%,18.1%,88.3%,–,92.2,–
COc1ccc(S(=O)(=O)n2ccc(-c3ccc4c(c3)CCC(C)(C)O4)n2)cc1OC,71.9%,84.6%,87.4%,79.5%,69.5%,28.2%,63.9%,76.7%,91%,83.1%,68.5%,72.1%,78%,52.8%,82.2%,63.8%,56.2%,–,58.3
CC1(c2ccc(Cl)cc2)OC(=O)CC(=O)O1,102%,99%,97%,102%,101%,110%,102%,106%,112%,102%,90.3%,121%,98.5%,101%,–,100%,–,98.4,94.9
COC(OC)c1ccccc1,105%,91%,121%,99.3%,93.1%,107%,107%,88.2%,104%,102%,85.4%,117%,102%,132%,119%,108%,–,103,95.4
C=C[C@@H]1C[C@@H]2Cc3c(C)cc(C)cc3N1O2,101%,95.4%,113%,90.2%,93%,103%,96%,88.4%,–,101%,101%,92.7%,101%,95.1%,-61.1% (active),-50.7% (active),110%,81.6,92.3
COc1cc(/C=C/c2cc(/C=C/c3ccc(O)c(OC)c3)n(C(N)=O)n2)ccc1O,4.33% (active),-40.9% (active),4.95% (active),-10.9% (active),-23.5% (active),-33% (active),-47.2% (active),1.48% (active),-24.6% (active),-5.22% (active),-22.1% (active),4.79% (active),-11.2% (active),-24.4% (active),-22.9% (active),-33% (active),-52.7% (active),–,14.1
C/C(=C\c1ccc(OCC(=O)O)c(Cl)c1Cl)[N+](=O)[O-],97.4%,103%,115%,96.4%,92%,109%,114%,92.1%,118%,106%,111%,113%,110%,113%,102%,84.6%,–,102,93.9
COc1ccc(/C=C(\C#N)c2cc(OC)c3c(c2)OCO3)cc1,15.7%,39.8%,37.8%,20.8%,23%,-58.9% (active),39.3%,19.2%,–,23.8%,39.9%,49.6%,–,35.5%,14.7%,7.91% (active),43.6%,50.4,40.7
COC(=O)c1cccc2c1N(C)c1c(cccc1C(=O)OC)CC2,97.9%,106%,111%,111%,97.4%,106%,98.7%,87.7%,120%,107%,101%,121%,104%,132%,89%,97.4%,–,112,97.7
CN1C=CN(Cc2ccc(-c3ccccn3)nc2)[CH-]1.CN1C=CN(Cc2ccc(-c3ccccn3)nc2)[CH-]1.[Au+3],68.5%,72.6%,62.6%,38.6%,20.3%,37.8%,30.7%,32.4%,50.7%,41.3%,83.5%,67.4%,81.7%,42.9%,6.2% (active),11.3%,46.5%,–,67.6
COc1ccc(C(=O)n2nc(/C=C/c3ccc(O)c(OC)c3)cc2/C=C/c2ccc(O)c(OC)c2)cc1,5.59% (active),-16% (active),12.8%,0.801% (active),-9.28% (active),-13.3% (active),-0.825% (active),4.5% (active),-8.32% (active),12.8%,-1.75% (active),24.7%,7.64% (active),-14.8% (active),-11.6% (active),-18.4% (active),-34.1% (active),–,20.4
CC(C)(C)OC(=O)NC(CSCc1ccccc1)C(=O)ON1C(=O)CCC1=O (stereo unspecified),103%,105%,106%,105%,91.3%,114%,112%,104%,120%,107%,90.8%,119%,101%,110%,96.7%,97%,–,113,112
